# Results published in the supplement of paper PMC10338343.
# ± gives the standard deviation.
# System: MILI (PIWIL2) piRISC loaded with L1MC piRNA (26 nt)
# Test: pre-steady-state target cleavage rate (min^-1); guide: L1MC piRNA 5'p-UAACUAAAUACUAUGCAAGCUGUAGG; MIWI and MILI are mouse PIWI proteins and EfPiwi is from a freshwater sponge; tags in brackets are library labels; higher = faster piRNA-guided slicing of the target
# Settings: auxiliary factor: 500 nM mouse GTSF1
# In short: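 For Cleave-'n-Seq, a transcribed, DNA-blocked target RNA library […] met 1 nM active affinity-purified piRISC with one synthetic guide at 33 °C for 0–8 or 0–960 min in HEPES–potassium acetate buffer, with or without 500 nM GTSF1 partner protein. Uncleaved targets were sequenced and normalised to depth and weakly complementary targets, with three trials pooled and k3 capped at 0.0001 min^-1. A burst-and-steady-state fit supplied the pre-steady-state cleavage rate.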
# 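Also: 1 nM active piRISC with 0.1 nM target library at 33 °C single turnover.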
row,Sequence,pre-steady-state target cleavage rate
1,UCCUGGAUGUCGAACCAUAGUAUUCAGUUA,< 0.0001
2,UCCUGGAUGUCCUUCGAUAGUAUUUAGUUA,0.00794 ± 0.0037
3,UCCUGGAACAGCAUGCAUAGUAUUUAGAAA,0.196 ± 0.025
4,UCCUCCUACAGCUUGCAUAGUAUAAUCAAA,0.122 ± 0.029
5,UCCUGGAUCAGCUUGCAUAGUAUUUCAGUUA,0.162 ± 0.028
6,UCCUGGUACAGCUUGCAUAGUUUUUACAAA,0.0185 ± 0.0077
7,UCCUGCUACAGCUUGCAAUCUAUUUACAAA,0.00954 ± 0.0044
8,UCCUGGAUGUCGAAGCAUAAUAUUUAGUUA,0.0097 ± 0.0039
9,UCCUGGAACAGCUUGCAAACUAUUUAGUUA,0.0282 ± 0.0064
10,UCCUGGAACAGCUUGCAUUCUAUUUAGUUA,0.0609 ± 0.014
11,UCCUGGAUCAGCUUGCAUAGAAUUUACAAA,0.00722 ± 0.0036
12,UCCUGGAACAGCUACGAUAGUAUUUAGAAA,0.0308 ± 0.011

# Same assay, conditions: auxiliary factor: none (no GTSF1)
row,Sequence,pre-steady-state target cleavage rate
1,UCCUGGAUGUCGUUGCAUAGAUUUUAGUUA,0.00439 ± 0.0019
2,UCCUGGAUGUCGAACGUAUGUGUUUAGUUA,< 0.0001
3,UCCUGGAUGUCGAAGCAUUGUAUAUAGUUA,< 0.0001
4,UCCUGGAUGUCGUUGCAUAGUUAAUAGUUA,0.00434 ± 0.0022
